Data published in PubChem BioAssay AID1159580 (chemical genetic matrix, 2015).
About 2,000 (36%) of roughly 5,500 compounds were called active. Not shown: some 18% with an inconclusive outcome. Rule as the data show it: active = normalized growth mostly below about 0.91 (no sharp cut-off); inconclusive = no clear call, values can overlap the other calls; inactive = mostly above about 0.92. This is one part of the list. Where a SMILES comes first, the peptide text is derived from it.

Test: chemical genetic growth profiling, strain panel (AID 1159580);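 also: tested at 20 µM; growth read once vehicle control cultures reached saturation at 30 °C; 1 = growth at the plate median or of vehicle wells; lower values mean less growth of the strain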
Conditions: S. cerevisiae deletion strains, growth OD
[1] = locus YHR030C, strain SLT2, stronger effect = lower value
[2] = locus YJL095W, strain BCK1, stronger effect = lower value

Measured: normalized growth

Nc1nc2[nH]c(=O)c(=O)[nH]c2c(=O)[nH]1
inactive: locus YAL013W, strain DEP1, stronger effect = lower value 1.01 | locus YBR021W, strain FUR4, stronger effect = lower value 0.971 | locus YBR229C, strain ROT2, stronger effect = lower value 0.998 | locus YCL029C, strain bik1, stronger effect = lower value 1.03 | locus YDL035C, strain GPR1, stronger effect = lower value 1.01 | locus YDL074C, strain BRE1, stronger effect = lower value 1.01 | locus YDL101C, strain DUN1, stronger effect = lower value 1 | locus YDL134C, strain PPH21, stronger effect = lower value 1.02 | locus YDL185W, strain tfp1, stronger effect = lower value 1.01 | locus YDL192W, strain arf1, stronger effect = lower value 0.995 | locus YDR101C, strain arx1, stronger effect = lower value 0.987 | locus YDR162C, strain NBP2, stronger effect = lower value 1.05 | locus YDR318W, strain mcm21, stronger effect = lower value 1.01 | locus YDR388W, stronger effect = lower value 1.01 | locus YDR502C, strain sam2, stronger effect = lower value 1.01 | locus YEL061C, strain CIN8, stronger effect = lower value 1.01 | locus YER110C, stronger effect = lower value 1.01 | locus YER155C, strain BEM2, stronger effect = lower value 1.01 | locus YER167W, strain BCK2, stronger effect = lower value 1.01 | locus YGL078C, strain dbp3, stronger effect = lower value 1.01 | locus YGL086W, strain mad1, stronger effect = lower value 0.978 | locus YGL248W, strain PDE1, stronger effect = lower value 1.01 | locus YGR078C, strain PAC10, stronger effect = lower value 1.01 | locus YGR135W, strain pre9, stronger effect = lower value 1.03 | locus YGR252W, strain gcn5, stronger effect = lower value 1.01 | [1] 1.01 | locus YHR079C, strain IRE1 (second series), stronger effect = lower value 1 | locus YHR094C, strain hxt1, stronger effect = lower value 1.01 | locus YHR129C, strain ARP1, stronger effect = lower value 1.01 | locus YHR200W, strain rpn10, stronger effect = lower value 0.992 | locus YIL066C, strain RNR3, stronger effect = lower value 1.02 | locus YIL073C, strain SPO22, stronger effect = lower value 1.04 | locus YIL125W, strain kgd1, stronger effect = lower value 1.01 | locus YIR030C, strain dcg1, stronger effect = lower value 1.01 | [2] 1.02 | locus YJL134W, strain LCB3, stronger effect = lower value 1.02 | locus YJL168C, strain set2, stronger effect = lower value 1 | locus YJL187C, strain SWE1 (second series), stronger effect = lower value 1.01 | locus YJR043C, strain POL32, stronger effect = lower value 0.996 | locus YKL009W, strain mrt4, stronger effect = lower value 0.998 | locus YKL068W, stronger effect = lower value 1.01 | locus YKL085W, strain MDH1 (second series), stronger effect = lower value 1.02 | locus YKL085W, strain MDH1, stronger effect = lower value 1.02 | locus YKL190W, strain CNB1, stronger effect = lower value 1.01 | locus YKR001C, strain vps1, stronger effect = lower value 1 | locus YLR039C, strain RIC1, stronger effect = lower value 1.03 | locus YLR058C, strain SHM2, stronger effect = lower value 1.01 | locus YLR102C, strain apc9, stronger effect = lower value 1.01 | locus YLR262C, strain YPT6, stronger effect = lower value 1.08 | locus YLR268W, strain sec22, stronger effect = lower value 1.02 | locus YLR330W, strain CHS5, stronger effect = lower value 1.01 | locus YLR342W, strain FKS1 (second series), stronger effect = lower value 0.973 | locus YLR371W, strain rom2, stronger effect = lower value 1.02 | locus YLR418C, strain cdc73, stronger effect = lower value 0.971 | locus YML016C, strain PPZ1, stronger effect = lower value 0.996 | locus YML032C, strain rad52, stronger effect = lower value 1.02 | locus YML124C, strain tub3, stronger effect = lower value 1.01 | locus YMR078C, strain ctf18, stronger effect = lower value 1 | locus YMR223W, strain ubp8, stronger effect = lower value 1.01 | locus YMR263W, strain SAP30, stronger effect = lower value 1.01 | locus YMR307W, strain GAS1, stronger effect = lower value 1.02 | locus YNL067W, strain RPL9B, stronger effect = lower value 1.02 | locus YNL128W, strain TEP1, stronger effect = lower value 1.05 | locus YNL153C, strain GIM3, stronger effect = lower value 1.01 | locus YNL233W, strain BNI4, stronger effect = lower value 1.03 | locus YNL250W, strain rad50, stronger effect = lower value 1.02 | locus YNL271C, strain bni1, stronger effect = lower value 1.01 | locus YNL298W, strain CLA4, stronger effect = lower value 1 | locus YNL307C, strain MCK1, stronger effect = lower value 1 | locus YNR052C, strain pop2, stronger effect = lower value 1.02 | locus YOL006C, strain TOP1, stronger effect = lower value 1.01 | locus YOL012C, strain htz1 1.04 | locus YOL147C, strain pex11, stronger effect = lower value 1 | locus YOR061W, strain CKA2, stronger effect = lower value 1 | locus YOR069W, strain VPS5, stronger effect = lower value 1.01 | locus YOR136W, strain idh2, stronger effect = lower value 1.01 | locus YOR144C, strain elg1, stronger effect = lower value 1 | locus YOR184W, strain ser1, stronger effect = lower value 0.996 | locus YOR316C, strain cot1, stronger effect = lower value 1.01 | locus YPR119W, strain clb2, stronger effect = lower value 1.02 | locus YPR141C, strain kar3, stronger effect = lower value 1.01 | locus YPR163C, strain tif3, stronger effect = lower value 1.02 | locus YPR167C, strain met16, stronger effect = lower value 1.04 | strain wtn01, stronger effect = lower value 1

CC(C)C[C@H](N)C(=O)N[C@@H](C)C(=O)O (H-Leu-Ala-OH)
inactive: [1] 1.01 | locus YHR079C, strain IRE1, stronger effect = lower value 1.01 | [2] 1.02 | locus YJR066W, strain TOR1, stronger effect = lower value 0.975 | locus YLR113W, strain HOG1, stronger effect = lower value 1.02 | locus YNL183C, strain NPR1, stronger effect = lower value 0.954 | locus YOR231W, strain MKK1, stronger effect = lower value 1.03 | locus YPL256C, strain CLN2, stronger effect = lower value 1.02
